Test results from PubChem BioAssay (NCATS).
Where “and” joins values, the source holds several entries; their conditions need not be identical. Equal values may be shown once. Records with an inconclusive call do not appear. Calls of active or inactive are those of the source. Unless noted, the call rests on the fitted dose curve.

Legend:
[1] = target: Estrogen receptor (Homo sapiens) (UniProt P03372); experiment: qHTS assay for small molecule agonists of estrogen receptor alpha signaling (AID 588514);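 further: 0% = vehicle only and 100% = reference agonist; nearly all actives have a fitted effect of over 70% in size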
Chain of Estrogen receptor (Homo sapiens) (P03372 whole entry, looked up): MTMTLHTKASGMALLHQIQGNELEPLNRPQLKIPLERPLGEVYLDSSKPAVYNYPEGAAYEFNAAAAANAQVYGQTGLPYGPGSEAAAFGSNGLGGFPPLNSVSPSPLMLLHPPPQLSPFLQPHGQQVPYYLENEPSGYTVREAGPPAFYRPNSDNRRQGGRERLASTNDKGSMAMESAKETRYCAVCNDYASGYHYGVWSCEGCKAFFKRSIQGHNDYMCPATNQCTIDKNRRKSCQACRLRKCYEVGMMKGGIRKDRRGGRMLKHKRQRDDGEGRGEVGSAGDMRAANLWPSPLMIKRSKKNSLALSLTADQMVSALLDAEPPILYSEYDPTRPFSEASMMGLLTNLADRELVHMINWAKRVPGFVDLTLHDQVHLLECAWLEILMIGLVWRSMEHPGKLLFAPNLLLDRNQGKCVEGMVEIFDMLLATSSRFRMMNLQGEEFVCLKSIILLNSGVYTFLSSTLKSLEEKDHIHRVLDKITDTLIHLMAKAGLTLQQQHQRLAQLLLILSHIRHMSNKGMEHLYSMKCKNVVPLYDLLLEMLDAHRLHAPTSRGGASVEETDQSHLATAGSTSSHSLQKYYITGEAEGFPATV
Method in brief: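 Cells were plated at 5000/well, incubated 4 hrs at 37 C, dosed with compound titration series, incubated 18 hrs at 37 C, loaded with CCF4 dye for 2 hrs at RT, then fluorescence was read.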

[2] = target: Glucocorticoid receptor (Homo sapiens) (UniProt P04150); experiment: qHTS assay for small molecule agonists of glucocorticoid receptor signaling (AID 588532; active means well fitted curve in the direction sought with a large enough effect in the signal ratio, with a control signal flat; the % refers to the signal ratio;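 further: 100% = dexamethasone at 0.1 µM and 0% = DMSO only wells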); conditions: HeLa MMTV-bla, beta-lactamase ratio, agonist, 18 h; activation: stronger effect = higher value, percent of dexamethasone control, DMSO zero
Chain of Glucocorticoid receptor (Homo sapiens) (P04150 whole entry, looked up): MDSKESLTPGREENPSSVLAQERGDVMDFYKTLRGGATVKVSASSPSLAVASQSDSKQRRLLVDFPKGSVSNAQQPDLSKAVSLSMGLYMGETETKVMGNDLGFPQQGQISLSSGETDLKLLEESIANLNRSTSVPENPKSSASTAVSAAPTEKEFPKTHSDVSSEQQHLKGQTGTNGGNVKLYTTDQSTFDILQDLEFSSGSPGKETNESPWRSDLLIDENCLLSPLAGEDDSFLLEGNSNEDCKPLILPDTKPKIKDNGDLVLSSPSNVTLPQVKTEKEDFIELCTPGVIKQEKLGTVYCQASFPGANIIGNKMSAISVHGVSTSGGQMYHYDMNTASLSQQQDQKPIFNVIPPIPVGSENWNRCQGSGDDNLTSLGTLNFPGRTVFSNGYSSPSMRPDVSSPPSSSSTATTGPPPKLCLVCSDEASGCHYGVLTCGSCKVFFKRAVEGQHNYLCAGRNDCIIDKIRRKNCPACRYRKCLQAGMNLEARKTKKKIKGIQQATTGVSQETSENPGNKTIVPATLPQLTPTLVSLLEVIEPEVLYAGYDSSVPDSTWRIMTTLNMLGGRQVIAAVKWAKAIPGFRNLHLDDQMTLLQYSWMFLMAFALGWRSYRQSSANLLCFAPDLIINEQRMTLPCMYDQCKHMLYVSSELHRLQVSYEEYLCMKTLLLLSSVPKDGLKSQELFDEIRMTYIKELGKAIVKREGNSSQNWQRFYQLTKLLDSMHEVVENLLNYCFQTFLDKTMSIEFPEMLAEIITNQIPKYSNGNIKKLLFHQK
Method in brief: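 Quantitative HTS using CellSensor MMTV-bla HeLa cells in charcoal/dextran-treated serum; compounds tested up to 92 uM. After 18 h at 37 C, CCF4 dye reported reporter induction.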

[3] = target: Glucocorticoid receptor (Homo sapiens) (UniProt P04150); experiment: qHTS assay for small molecule antagonists of glucocorticoid receptor signaling (AID 588533; active means well fitted inhibition curve with a large enough effect in the signal ratio, with a control signal flat, not every such curve was filed as active; the % refers to the signal ratio;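 further: cells stimulated with 2 nM dexamethasone as agonist; on the % scale 0 is the no-effect control and ±100 the full control effect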)
Method in brief: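 Antagonist-mode qHTS: compound titrations added to GRE-bla HeLa cells, then dexamethasone 2 nM final; 18 h, 37 C. CCF4 FRET fluorescence normalized to dexamethasone and DMSO; IC50 from Hill fit.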

[4] = target: Peroxisome proliferator-activated receptor delta (Homo sapiens) (UniProt Q03181); experiment: qHTS assay for small molecule agonists of peroxisome proliferator-activated receptor delta signaling (AID 588534);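 further: 0% = DMSO basal wells and 100% = positive control agonist at 10 µM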
Chain of Peroxisome proliferator-activated receptor delta (Homo sapiens) (Q03181 whole entry, looked up): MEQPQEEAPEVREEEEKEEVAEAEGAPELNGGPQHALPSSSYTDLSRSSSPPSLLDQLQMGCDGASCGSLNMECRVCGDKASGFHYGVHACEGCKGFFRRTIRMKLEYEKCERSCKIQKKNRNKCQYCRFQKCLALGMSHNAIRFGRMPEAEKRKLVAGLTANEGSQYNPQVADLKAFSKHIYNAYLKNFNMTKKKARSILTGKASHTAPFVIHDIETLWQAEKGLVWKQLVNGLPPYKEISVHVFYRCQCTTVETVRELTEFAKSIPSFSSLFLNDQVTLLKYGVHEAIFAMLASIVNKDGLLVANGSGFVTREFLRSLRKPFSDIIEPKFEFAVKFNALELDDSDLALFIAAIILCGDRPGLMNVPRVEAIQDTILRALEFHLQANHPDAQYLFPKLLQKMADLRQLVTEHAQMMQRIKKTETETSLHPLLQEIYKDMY
Method in brief: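 Fluorescence from CCF4 substrate cleavage by beta-lactamase reporter, read 2 hrs at RT, measured agonist activity. Compounds were tested with 18 hrs exposure at 37 C. Concentration-response data fitted to Hill equation.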

[5] = target: Peroxisome proliferator-activated receptor gamma (Homo sapiens) (UniProt P37231); experiment: qHTS assay for small molecule agonists of peroxisome proliferator-activated receptor gamma signaling (AID 588536; active means well fitted curve in the direction sought with a large enough effect in the signal ratio, with a control signal flat, not every such curve was filed as active; the % refers to the signal ratio;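 further: 0% = DMSO basal wells and 100% = rosiglitazone at 2 µM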)
Chain of Peroxisome proliferator-activated receptor gamma (Homo sapiens) (P37231 whole entry, looked up): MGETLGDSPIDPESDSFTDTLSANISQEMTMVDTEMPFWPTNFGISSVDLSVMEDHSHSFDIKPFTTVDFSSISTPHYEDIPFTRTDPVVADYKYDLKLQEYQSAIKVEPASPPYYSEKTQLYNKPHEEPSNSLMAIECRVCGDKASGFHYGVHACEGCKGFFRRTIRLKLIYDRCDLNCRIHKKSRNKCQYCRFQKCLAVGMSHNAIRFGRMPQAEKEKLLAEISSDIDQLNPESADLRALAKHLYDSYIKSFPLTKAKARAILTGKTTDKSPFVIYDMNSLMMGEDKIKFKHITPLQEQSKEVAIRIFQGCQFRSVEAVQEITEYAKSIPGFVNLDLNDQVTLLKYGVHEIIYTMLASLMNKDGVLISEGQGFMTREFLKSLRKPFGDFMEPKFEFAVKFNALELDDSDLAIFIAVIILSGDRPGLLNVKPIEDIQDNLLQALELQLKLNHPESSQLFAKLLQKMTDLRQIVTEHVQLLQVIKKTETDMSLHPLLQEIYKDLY
Method in brief: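 PPAR-gamma-UAS-bla HEK293 cells in medium with 1% charcoal/dextran-treated FBS were exposed to compounds for 16 h at 37 C. Beta-lactamase activity was read with CCF4 substrate (405 nm excitation, 460/530 nm emission).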

[6] = target: Thyroid hormone receptor beta (Homo sapiens) (UniProt P10828); experiment: qHTS assay for small molecule agonists of thyroid hormone receptor beta signaling (AID 588545);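 further: 0% = DMSO only and 100% = 10 nM T3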
Chain of Thyroid hormone receptor beta (Homo sapiens) (P10828 whole entry, looked up): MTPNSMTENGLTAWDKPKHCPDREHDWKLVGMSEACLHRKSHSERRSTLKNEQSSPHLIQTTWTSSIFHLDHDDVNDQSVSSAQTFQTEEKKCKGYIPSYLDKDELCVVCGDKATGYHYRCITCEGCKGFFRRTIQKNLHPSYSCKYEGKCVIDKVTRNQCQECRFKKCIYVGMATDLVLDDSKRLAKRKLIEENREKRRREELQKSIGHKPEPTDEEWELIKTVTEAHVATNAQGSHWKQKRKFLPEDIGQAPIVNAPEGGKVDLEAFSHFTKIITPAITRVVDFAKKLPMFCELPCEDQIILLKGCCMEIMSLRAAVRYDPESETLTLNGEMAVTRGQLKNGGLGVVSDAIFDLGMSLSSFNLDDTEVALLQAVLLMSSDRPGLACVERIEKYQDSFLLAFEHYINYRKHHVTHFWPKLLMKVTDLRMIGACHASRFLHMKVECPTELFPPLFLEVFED
Method in brief: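 TR-UAS-bla GripTite HEK 293 cells (2500/well, medium with 2% charcoal/dextran FBS) were treated in agonist mode for 18 h at 37 C, titrated. Beta-lactamase was read by CCF4 ratio after 2 h; normalized to 10 nM T3 (100%) and DMSO, Hill-fitted for EC50 and efficacy.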

[7] = qHTS assay for small molecule activators of the p53 signaling pathway (AID 651743; active means well fitted activation curve with a large enough effect in the signal ratio, not every such curve was filed as active; the % refers to the signal ratio; further: series mostly up to about 92 µM; % of control where 0% means no effect); conditions: HCT-116 p53RE-bla, beta-lactamase FRET ratio, 16 h; activation: stronger effect = higher value
Method in brief: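 Read-out is fluorescence intensity from the LiveBLAzer B/G FRET substrate, added for 2 hours at room temperature after HCT-116 p53RE-bla cells had been incubated with compounds for 16 hours at 37 C.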

[8] = qHTS assay for environmental chemicals that activate the Aryl hydrocarbon Receptor (AhR) signaling pathway (AID 651777; active means well fitted curve in the direction sought with a large enough effect; an effect the other way counts as inactive or inconclusive; further: % of control where 0% means no effect; nearly all actives have a fitted effect of over 15% in size); conditions: 1A2-DRE human hepatoma cells, luciferase, 24 h; activation: stronger effect = higher value
Method in brief: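 1A2-DRE human hepatoma reporter line; 1,200 cells/well; cmpd or DMSO 24 h, 37 C/5% CO2; One-Glo 30 min RT; luciferase lum.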

[9] = target: Peroxisome proliferator-activated receptor alpha (Homo sapiens) (UniProt Q07869); experiment: qHTS assay for small molecule agonists of the peroxisome proliferator-activated receptor alpha (PPARalpha) signaling pathway (AID 651778; active means well fitted curve in the direction sought with a large enough effect; an effect the other way counts as inactive or inconclusive; further: % of control where 0% means no effect); conditions: PathHunter PPARalpha complementation, chemiluminescence, 6 h; max response: stronger effect = higher value
Chain of Peroxisome proliferator-activated receptor alpha (Homo sapiens) (Q07869 whole entry, looked up): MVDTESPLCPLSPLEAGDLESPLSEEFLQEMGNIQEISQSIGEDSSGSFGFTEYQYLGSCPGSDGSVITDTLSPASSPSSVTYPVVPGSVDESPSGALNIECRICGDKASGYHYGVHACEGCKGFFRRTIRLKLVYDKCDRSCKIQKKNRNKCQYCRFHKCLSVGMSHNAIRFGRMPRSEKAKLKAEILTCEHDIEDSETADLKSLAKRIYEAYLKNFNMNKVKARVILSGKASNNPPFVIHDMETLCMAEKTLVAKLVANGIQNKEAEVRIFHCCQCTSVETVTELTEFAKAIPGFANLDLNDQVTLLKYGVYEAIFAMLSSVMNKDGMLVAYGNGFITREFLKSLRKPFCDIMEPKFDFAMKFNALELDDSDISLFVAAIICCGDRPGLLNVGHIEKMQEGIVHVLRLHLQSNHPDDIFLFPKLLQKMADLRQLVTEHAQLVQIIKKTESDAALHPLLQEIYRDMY
Method in brief: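 Chemiluminescence from complemented enzyme reported PPARalpha activation in cells after 6 hr of compound treatment at 37 C. The detection reagent was incubated for 60 min at room temperature, and compounds were scored as agonists.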

[10] = qHTS assay for small molecule agonists of the antioxidant response element (ARE) signaling pathway measured by Nrf2-dependant transcriptional activity - cell viability counter screen (AID 720653; active means well fitted curve in the direction sought with a large enough effect in the repeat runs; an effect the other way counts as inactive or inconclusive; further: potency means the concentration at half of the fitted maximal effect; on max response: on the % scale 0 is the no-effect control and ±100 the full control effect); conditions: ARE-bla HepG2 viability, CellTiter-Glo ATP luminescence, 16 h; max response: stronger effect = lower value
Method in brief: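 Cytotoxicity counter screen: intracellular ATP quantified by CellTiter-Glo luminescence in the same ARE-bla HepG2 plates, after 16 h compound exposure and a 2 h beta-lactamase substrate step.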

[11] = qHTS assay for cell viability of HEK293 cells (AID 743288; active means well fitted curve in the direction sought with a large enough effect; an effect the other way counts as inactive or inconclusive; further: nearly all actives have a fitted effect of over 50% in size; further: potency means the concentration at half of the fitted maximal effect); conditions: ATP luminescence (CellTiter-Glo), 18 h; max response: stronger effect = lower value
Method in brief: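 Parental HEK293 cells, 2,000 per well, preincubated at least 5 h at 37 C, then exposed to compounds in DMSO for 18 h at 37 C. Viability by CellTiter-Glo ATP luminescence after 30 min at room temperature.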

[12] = qHTS assay for cell viability of the p53RE-bla HCT-116 cell line (AID 743292; active means well fitted curve in the direction sought with a large enough effect; an effect the other way counts as inactive or inconclusive; further: on the % scale 0 is the no-effect control and ±100 the full control effect; nearly all actives have a fitted effect of over 55% in size)
Method in brief: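 HCT-116 p53RE-bla cells seeded 4,000/well; 5 h at 37 C; compound (DMSO) added; 16 h at 37 C; CellTiter-Glo added, 30 min RT; luminescence read.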

[13] = target: Nuclear receptor subfamily 1 group I member 2 (Rattus norvegicus) (UniProt Q9R1A7); experiment: qHTS assay for small molecule activators of the rat pregnane X receptor (rPXR) signaling pathway (AID 651751; call rule not given here; further: 0% is about no effect); conditions: rPXR reporter cells, luciferase (One-Glo), 24 h
Chain of Nuclear receptor subfamily 1 group I member 2 (Rattus norvegicus) (Q9R1A7 whole entry, looked up): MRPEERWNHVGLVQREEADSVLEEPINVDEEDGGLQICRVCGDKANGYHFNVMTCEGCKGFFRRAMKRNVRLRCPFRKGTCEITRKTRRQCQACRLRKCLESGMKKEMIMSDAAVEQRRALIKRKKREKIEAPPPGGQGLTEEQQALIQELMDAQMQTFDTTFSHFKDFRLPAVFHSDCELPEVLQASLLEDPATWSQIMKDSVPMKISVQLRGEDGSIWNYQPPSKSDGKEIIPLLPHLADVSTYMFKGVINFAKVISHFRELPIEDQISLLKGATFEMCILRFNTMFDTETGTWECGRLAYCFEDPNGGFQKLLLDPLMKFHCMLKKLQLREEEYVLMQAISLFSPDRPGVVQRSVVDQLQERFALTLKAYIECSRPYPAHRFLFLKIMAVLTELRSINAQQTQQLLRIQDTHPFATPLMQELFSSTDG

[14] = qHTS assay for small molecule antagonists of retinoid X receptor alpha signaling (AID 588546; active means well fitted inhibition curve with a large enough effect in the signal ratio, with a control signal flat, not every such curve was filed as active; the % refers to the signal ratio;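 further: cells stimulated with 9-cis-retinoic acid as agonist; on the % scale 0 is the no-effect control and ±100 the full control effect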); conditions: HEK293T RXRa-UAS-bla, beta-lactamase ratio, antagonist mode; measured here: W530 green channel, cytotoxicity proxy
Method in brief: (§1)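 Beta-lactamase reporter inhibition, read as CCF4 fluorescence ratio (ex 405, em 460/530 nm) after 2 h at RT. HEK293T UAS-bla cells, 2500/well, were stimulated with 9-cis-RA at 500 or 100 nM final alongside test compound for 18 h at 37 C.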

[15] = target: Retinoic acid receptor RXR-alpha (Homo sapiens) (UniProt P19793); experiment: as above; conditions: HEK293T RXRa-UAS-bla, beta-lactamase ratio, antagonist mode
Chain of Retinoic acid receptor RXR-alpha (Homo sapiens) (P19793 whole entry, looked up): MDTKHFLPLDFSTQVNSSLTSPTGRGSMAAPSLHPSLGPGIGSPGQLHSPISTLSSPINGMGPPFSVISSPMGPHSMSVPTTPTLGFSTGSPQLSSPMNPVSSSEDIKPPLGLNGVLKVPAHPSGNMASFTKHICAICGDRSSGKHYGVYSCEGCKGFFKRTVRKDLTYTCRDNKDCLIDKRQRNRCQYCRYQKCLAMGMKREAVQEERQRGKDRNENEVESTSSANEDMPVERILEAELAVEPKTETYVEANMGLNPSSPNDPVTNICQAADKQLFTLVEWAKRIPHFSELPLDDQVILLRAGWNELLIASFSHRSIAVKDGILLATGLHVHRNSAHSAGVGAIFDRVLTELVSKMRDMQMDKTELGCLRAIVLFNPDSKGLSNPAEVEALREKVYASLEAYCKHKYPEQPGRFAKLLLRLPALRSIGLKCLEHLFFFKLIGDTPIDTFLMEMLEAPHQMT
Method in brief: as §1

[16] = qHTS assay for small molecule agonists of the antioxidant response element (ARE) signaling pathway measured by Nrf2-dependant transcriptional activity (AID 720636; active means well fitted curve in the direction sought with a large enough effect in the repeat runs; an effect the other way counts as inactive or inconclusive;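 further: HepG2 cells with an ARE-driven luciferase reporter; % of control where 0% means no effect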)
Method in brief: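 Cells: ARE-luc HepG2 with Nrf2-responsive luciferase. Medium contained 1% dialyzed FBS. Compound exposure lasted 16 hr at 37 C and 5% CO2, followed by ONE-Glo luciferase detection.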

[17] = target: Thyroid hormone receptor beta (Homo sapiens) (UniProt P10828); experiment: qHTS assay for small molecule antagonists of thyroid hormone receptor beta signaling (AID 588547; active means well fitted inhibition curve with a large enough effect in the signal ratio, with a control signal flat, not every such curve was filed as active; the % refers to the signal ratio;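 further: cells stimulated with 0.4 nM T3 agonist during compound exposure; series mostly up to about 77 µM; on the % scale 0 is the no-effect control and ±100 the full control effect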); conditions: TR-UAS-bla HEK293, beta-lactamase ratio, antagonist mode, 18 h
Method in brief: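 Inhibition of T3-driven (0.4nM final) beta-lactamase reporter activity was measured over 0.59 nM to 92 uM compound after 18 h at 37 C. The cells were GripTite HEK293 TR-UAS-bla in charcoal/dextran-stripped serum, with CCF4 ratio read-out and IC50 from Hill fits.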

[18] = target: Vitamin D3 receptor (Homo sapiens) (UniProt P11473); experiment: qHTS assay for small molecule agonists of vitamin D receptor signaling (AID 588543);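 further: 0% = DMSO basal and 100% = reference agonist control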
Chain of Vitamin D3 receptor (Homo sapiens) (P11473 whole entry, looked up): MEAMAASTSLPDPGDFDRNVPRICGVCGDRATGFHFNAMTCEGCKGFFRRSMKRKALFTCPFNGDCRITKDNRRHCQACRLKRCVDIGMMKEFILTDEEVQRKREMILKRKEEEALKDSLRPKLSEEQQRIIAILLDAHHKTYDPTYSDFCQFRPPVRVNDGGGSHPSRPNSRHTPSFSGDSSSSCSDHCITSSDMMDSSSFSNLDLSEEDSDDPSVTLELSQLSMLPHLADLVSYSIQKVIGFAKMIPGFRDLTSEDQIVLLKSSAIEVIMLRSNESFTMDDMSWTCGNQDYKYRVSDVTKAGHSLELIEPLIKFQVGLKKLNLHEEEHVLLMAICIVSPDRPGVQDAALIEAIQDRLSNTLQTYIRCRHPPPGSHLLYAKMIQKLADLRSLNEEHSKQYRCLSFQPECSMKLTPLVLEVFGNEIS
Method in brief: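 VDR-UAS-bla HEK293T cells, 2000/well, 2% charcoal-stripped FBS; compound titration 16 h at 37 C; CCF4 beta-lactamase ratio read. Normalized to 50 nM 1-alpha,25-dihydroxyvitamin D3 (100%) and DMSO; Hill fit gives EC50, efficacy.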

[19] = qHTS assay for small molecule agonists of retinoid X receptor alpha signaling (AID 588544); conditions: HEK293T RXRa-UAS-bla, beta-lactamase reporter, 18 h; 530 nm emission;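 on activation: 0% = DMSO basal wells and 100% = reference agonist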
[20] = target: Retinoic acid receptor RXR-alpha (Homo sapiens) (UniProt P19793); experiment: as above

CCC(C)(NC(=O)c1cc(Cl)c(C)c(Cl)c1)C(=O)CCl (stereo not given)
inactive: Potency [1] | activation [2] -7.44% | Potency [3] | outcome [4] | Potency [5] | Potency [6] | activation [7] 14.9% | activation [8] 1.89% | max response [9] 0.829% | max response [10] 0.353% | max response [11] -19.8% | Potency [12] | max response [13] 1.32%

COP(=S)(OC)Oc1nc(Cl)c(Cl)cc1Cl
inactive: Potency [1] | activation [2] 1.34% | Potency [3] | Potency [6] | max response [15] 15.1% | activation [7] 10.9% | activation [8] 0.0215% | max response [9] -0.488% | Potency [16] | max response [10] -2.62% | max response [11] -14.5% | Potency [12] | max response [13] -1.85%
2.88%: max response [14]

Clc1ccc(-c2cc(Cl)c(Cl)cc2Cl)cc1Cl
-9.16%: max response [14]
inactive: Potency [1] | activation [2] -2.9% | Potency [3] | Potency [5] | Potency [6] | max response [15] 4.83% | activity change % (negative = inhibition) [17] -25.9% | activation [7] -5.87% | activation [8] 1.74% | max response [9] 0.243% | Potency [16] | max response [10] 3.45% | max response [11] -23.9% | Potency [12] | max response [13] -1.84%

CCOP(=O)(OCC)SCS(=O)(=O)C(C)(C)C
4.6%: max response [19]
inactive: Potency [1] | activation [2] -1.34% | Potency [3] | outcome [4] | Potency [5] | outcome [18] | Potency [20] | Potency [6] | max response [15] 2.18% | activity change % (negative = inhibition) [17] -16.4% | activation [8] 2.25% | max response [9] -3.37% | Potency [16] | max response [10] 1.67% | max response [11] -4.67% | Potency [12] | max response [13] 5.96%
-4.31%: max response [14]

CCOP(=O)(OCC)OC(Cl)C(Cl)(Cl)Cl (stereo not given)
-13.7%: max response [14]
inactive: Potency [1] | activation [2] -1.92% | Potency [3] | outcome [4] | outcome [18] | Potency [20] | Potency [6] | max response [15] -17.2% | activity change % (negative = inhibition) [17] -2.35% | activation [7] -3.88% | activation [8] 2.83% | max response [9] -2.65% | Potency [16] | max response [10] -17.4% | max response [11] -7.64% | Potency [12] | max response [13] 2.92%
-5.65%: max response [19]

O=C(O)C(F)(F)C(F)(F)C(F)(F)C(F)(F)C(F)(F)C(F)(F)C(F)(F)C(F)(F)F
1.6% and -25.9%: max response [19]
-12.8% and -2.74%: max response [14]
inactive: Potency [1] | activation [2] -0.386% and 5.13% | Potency [3] | outcome [4] | Potency [5] | outcome [18] | Potency [20] | Potency [6] | max response [15] 2.77% and -39.3% | activity change % (negative = inhibition) [17] 1.6% and 0.325% | activation [7] 1.7% | activation [8] 2.07% and 1.12% | max response [9] -1.46% and 5.33% | Potency [16] | max response [10] 4.68% and -1.78% | Potency [12] | max response [13] 1.17% and 2.66%

O=C(O)C1(O)c2ccccc2-c2ccc(Cl)cc21 (stereo not given)
inactive: Potency [1] | activation [2] -12.8% | Potency [3] | outcome [18] | Potency [6] | activity change % (negative = inhibition) [17] -1.32% | activation [7] 13.8% | activation [8] 9.46% | max response [9] 13.5% | max response [10] -16.8% | Potency [12]

O=[N+]([O-])c1ccc(Cl)c([N+](=O)[O-])c1
active: Potency [10] 44.7 µM | Potency [11] 50.1 µM
inactive: Potency [1] | activation [2] 0.437% | outcome [4] | activation [8] -11.5% | max response [9] -3.79% | Potency [16] | Potency [12] | max response [13] -13.5%

CCSCCSP(=O)(OC)OC
-9.27%: max response [14]
inactive: Potency [1] | activation [2] 8.21% | Potency [3] | outcome [4] | Potency [5] | outcome [18] | Potency [20] | Potency [6] | max response [15] -0.524% | activity change % (negative = inhibition) [17] 4.21% | activation [7] 2.18% | activation [8] -0.526% | max response [9] -0.363% | Potency [16] | max response [10] -6.91% | max response [11] -1.87% | Potency [12] | max response [13] -1.46%
1.71%: max response [19]

Nc1cccc(Cl)c1Cl
-11.4%: max response [19]
-14.5%: max response [14]
inactive: Potency [1] | activation [2] 0.21% | Potency [3] | outcome [4] | Potency [5] | outcome [18] | Potency [20] | Potency [6] | max response [15] -4.45% | activation [7] -4.27% | activation [8] -0.499% | max response [9] -3.86% | max response [10] -14.4% | max response [11] -1.9% | max response [13] 0.634%

CCOP(=S)(OCC)SCCl
inactive: Potency [1] | activation [2] 12.1% | Potency [3] | Potency [5] | outcome [18] | activity change % (negative = inhibition) [17] -1.44% | activation [8] 0.0178% | max response [9] -3.54% | Potency [16] | max response [10] -13.5% | max response [11] -19.2% | Potency [12] | max response [13] -4.02%

CCOP(N)(=O)Oc1ccc(SC)c(C)c1 (stereo not given)
inactive: Potency [1] | activation [2] -9.53% | Potency [3] | outcome [4] | Potency [5] | outcome [18] | Potency [20] | Potency [6] | max response [15] -26.2% | activity change % (negative = inhibition) [17] -15.7% | activation [7] -1.01% | activation [8] 0.564% | max response [9] -3.39% | Potency [16] | max response [10] -8.16% | Potency [12] | max response [13] 4.69%
-16.6%: max response [19]
-11.1%: max response [14]
